Laboratory results from PubChem BioAssay.
Activity calls are given as the source filed them.

Columns and labels:
Albumin (Bos taurus) = Albumin (Bos taurus) (UniProt P02769); assay: compounds binding labelled BSA control protein – biochemical, small-molecule microarray, Alexa647 label, 635/667 nm fluorescence, artefact control for SMM control protein annotation, profiling panel (AID 1118); settings: BSA-A647 binding, fluorescence 635 nm, higher = more signal;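 also: score merges 667 nm emission intensity and signal-to-noise per printed compound spot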
Sequence of Albumin (Bos taurus) (P02769 whole entry, looked up): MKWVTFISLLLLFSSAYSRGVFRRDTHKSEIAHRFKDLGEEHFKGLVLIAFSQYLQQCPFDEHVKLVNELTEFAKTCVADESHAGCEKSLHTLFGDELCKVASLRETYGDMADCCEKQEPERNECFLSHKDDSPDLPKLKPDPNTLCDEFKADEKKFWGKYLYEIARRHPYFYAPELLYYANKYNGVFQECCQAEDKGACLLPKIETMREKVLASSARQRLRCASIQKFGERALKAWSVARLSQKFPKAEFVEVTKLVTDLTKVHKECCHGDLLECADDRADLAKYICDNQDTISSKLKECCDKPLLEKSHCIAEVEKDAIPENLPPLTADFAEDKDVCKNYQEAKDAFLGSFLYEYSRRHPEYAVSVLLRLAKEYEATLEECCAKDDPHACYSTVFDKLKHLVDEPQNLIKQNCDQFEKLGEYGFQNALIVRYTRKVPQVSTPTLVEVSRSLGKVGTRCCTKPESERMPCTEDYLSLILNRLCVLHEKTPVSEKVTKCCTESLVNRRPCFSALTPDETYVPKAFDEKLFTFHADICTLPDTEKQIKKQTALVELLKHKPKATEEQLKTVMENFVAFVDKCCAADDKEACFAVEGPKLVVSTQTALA

[1] = probe aXIP binding to arrayed compounds – biochemical, NeuroSMM set, 635/667 nm fluorescence, primary screen (AID 1119); settings: small-molecule microarray, higher = more signal, called active from +8 up or from −8 down;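 also: probe is the protein aXip251-270 applied at 1 µg/mL to compound-printed slides; binding of probe to printed compounds measured as 667 nm fluorescence plus signal to noise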
[2] = probe aNOTCH3 binding on compound microarray – biochemical, small-molecule microarray, 635/667 nm fluorescence, primary screen (AID 1120); settings: higher = more signal;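 also: probe is a biotin-tagged antibody raised against NOTCH3 rather than NOTCH3 protein; score merges spot fluorescence near 667 nm with spot signal to noise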
[3] = probe aNOTCH2 binding on compound microarray – biochemical, small-molecule microarray, 635/667 nm fluorescence, primary screen (AID 1121); settings: higher = more signal;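 also: score merges feature fluorescence read at 667 nm with its signal to noise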
[4] = target: Carbonic anhydrase 2 (Homo sapiens) (UniProt P00918); assay: compounds binding carbonic anhydrase 2 – biochemical, small-molecule microarray, Alexa647-labelled CAII, profiling panel (AID 1122); settings: CAII-A647 binding fluorescence, higher = more signal
[5] = COS7 lysate on small-molecule microarray, probe aHis, 635 nm (AID 1123); settings: COS7 cell lysate, fluorescence, higher = more signal;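 also: z-score combines 667nm fluorescence intensity with signal-to-noise per printed compound spot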
[6] = probe aLAP1 signal on lysate-treated microarray – cell lysate, small-molecule microarray, COS7 lysate, primary screen (AID 1124); settings: probe aLAP1, fluorescence, higher = more signal;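 also: lysate comes from COS7 cells expressing LAP1 and is applied at 0.3 µg/mL; score merges spot fluorescence near 667 nm with signal-to-noise over triplicate slides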
Sam68 (KHDRBS1) = assay: compounds binding KHDRBS1 protein – biochemical, small-molecule microarray, 635 nm fluorescence, primary screen (AID 1125); settings: higher = more signal;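 also: score merges 667 nm channel intensity with signal to noise over triplicate slides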
[7] = test system: Chordin-like protein 2 (CHRDL2); assay: compounds binding chordin-like 2 – biochemical, small-molecule microarray, 635 nm fluorescence, primary screen (AID 1126); settings: fluorescence 635 nm, higher = more signal;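 also: printed compound slides probed with Chrdl2 protein at 4 µg/mL for 1 h at 4 C; score merges 667 nm emission intensity with signal to noise over three replicate slides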
[8] = target: Concanavalin-A (Canavalia ensiformis) (UniProt P02866); assay: compounds binding concanavalin A lectin – biochemical, small-molecule microarray, Alexa647 label, 635 nm, artefact control for SMM control protein annotation, primary screen (AID 1127); settings: ConA-A647 binding fluorescence, higher = more signal;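 also: z combines 667 nm emission intensity with signal-to-noise across three replicate slides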
Sequence of Concanavalin-A (Canavalia ensiformis) (P02866 whole entry, looked up): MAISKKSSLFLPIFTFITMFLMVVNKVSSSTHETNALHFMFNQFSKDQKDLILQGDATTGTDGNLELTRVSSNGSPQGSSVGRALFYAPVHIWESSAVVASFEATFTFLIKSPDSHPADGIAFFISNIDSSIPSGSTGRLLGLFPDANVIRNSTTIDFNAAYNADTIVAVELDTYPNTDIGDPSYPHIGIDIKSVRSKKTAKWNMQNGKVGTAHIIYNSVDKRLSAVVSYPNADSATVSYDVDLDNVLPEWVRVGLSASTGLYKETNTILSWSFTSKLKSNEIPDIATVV

[9] = compounds binding Alexa647 anti-His antibody – biochemical, small-molecule microarray, 635 nm fluorescence, artefact control for SMM control protein annotation, primary screen (AID 1128); settings: higher = more signal;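 also: score merges feature fluorescence with signal-to-noise for each printed compound spot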
[10] = test system: Human papillomavirus type 1a E7 protein (residues 1-88); assay: HPV1a E7 small-molecule binders, primary screen, biochemical, small-molecule microarray, residues 1-88, 635 nm (AID 1129); settings: small-molecule microarray binding, fluorescence 635 nm; higher = more signal
[11] = target: Focal adhesion kinase 1 (Homo sapiens) (UniProt Q05397); assay: PTK2 protein binding on printed compound slides – biochemical, small-molecule microarray, 635/667 nm fluorescence, BSA, DTT, primary screen (AID 1130); settings: 635 nm fluorescence, higher = more signal;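 also: composite of spot emission at 667 nm and signal to noise over triplicate slides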
Sequence of Focal adhesion kinase 1 (Homo sapiens) (Q05397 whole entry, looked up): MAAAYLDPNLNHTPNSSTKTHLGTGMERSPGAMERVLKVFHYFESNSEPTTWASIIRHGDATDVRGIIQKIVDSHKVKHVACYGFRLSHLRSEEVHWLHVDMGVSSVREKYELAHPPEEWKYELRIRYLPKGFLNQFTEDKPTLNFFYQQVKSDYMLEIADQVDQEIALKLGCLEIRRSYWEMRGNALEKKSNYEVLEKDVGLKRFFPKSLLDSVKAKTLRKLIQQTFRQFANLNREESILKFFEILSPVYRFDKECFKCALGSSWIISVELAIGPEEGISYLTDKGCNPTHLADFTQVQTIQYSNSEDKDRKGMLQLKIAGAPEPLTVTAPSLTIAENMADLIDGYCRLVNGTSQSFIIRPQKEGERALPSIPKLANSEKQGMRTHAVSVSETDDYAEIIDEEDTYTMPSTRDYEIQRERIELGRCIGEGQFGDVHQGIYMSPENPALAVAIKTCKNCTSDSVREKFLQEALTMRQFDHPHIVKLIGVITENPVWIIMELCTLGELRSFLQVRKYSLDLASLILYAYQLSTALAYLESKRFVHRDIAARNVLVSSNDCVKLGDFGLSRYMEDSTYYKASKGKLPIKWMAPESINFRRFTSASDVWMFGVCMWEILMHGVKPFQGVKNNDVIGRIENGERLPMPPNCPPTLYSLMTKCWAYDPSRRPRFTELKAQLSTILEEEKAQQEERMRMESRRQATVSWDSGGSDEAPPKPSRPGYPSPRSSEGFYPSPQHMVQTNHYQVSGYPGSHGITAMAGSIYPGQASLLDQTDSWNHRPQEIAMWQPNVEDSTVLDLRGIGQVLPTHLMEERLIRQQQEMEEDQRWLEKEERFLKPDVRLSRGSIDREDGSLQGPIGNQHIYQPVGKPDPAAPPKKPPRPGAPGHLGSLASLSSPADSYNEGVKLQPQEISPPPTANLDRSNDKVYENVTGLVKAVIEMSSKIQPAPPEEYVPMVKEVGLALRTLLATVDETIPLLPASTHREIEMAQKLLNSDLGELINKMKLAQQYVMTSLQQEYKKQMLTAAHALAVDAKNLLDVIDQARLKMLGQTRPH

[12] = test system: Fibrinogen (Alexa647-labelled); assay: Alexa647-fibrinogen binding to printed small molecules – biochemical, small-molecule microarray, 635/667 nm fluorescence, artefact control for SMM control-protein annotation, profiling panel (AID 1131); settings: fibrinogen-A647 binding fluorescence, higher = more signal;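 also: z-score merges 667 nm fluorescence with per-spot signal-to-noise over triplicate slides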
[13] = target: Follistatin (Homo sapiens) (UniProt P19883); assay: FST protein binding to printed compounds – biochemical, small-molecule microarray, 635/667 nm fluorescence, primary screen (AID 1132); settings: 635 nm fluorescence, higher = more signal
Sequence of Follistatin (Homo sapiens) (P19883 whole entry, looked up): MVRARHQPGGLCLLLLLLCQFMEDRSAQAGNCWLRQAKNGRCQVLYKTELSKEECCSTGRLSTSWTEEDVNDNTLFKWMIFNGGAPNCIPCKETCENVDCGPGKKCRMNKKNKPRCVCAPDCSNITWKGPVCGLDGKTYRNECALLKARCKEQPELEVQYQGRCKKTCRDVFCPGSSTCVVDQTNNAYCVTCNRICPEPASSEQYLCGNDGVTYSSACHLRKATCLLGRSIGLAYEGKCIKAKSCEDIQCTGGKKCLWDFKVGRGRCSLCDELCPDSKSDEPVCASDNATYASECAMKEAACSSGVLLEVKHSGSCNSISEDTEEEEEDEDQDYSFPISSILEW

[14] = target: Fibroblast growth factor 2 (Homo sapiens) (UniProt P09038); assay: basic fibroblast growth factor binding to printed compounds – biochemical, small-molecule microarray, 635/667 nm fluorescence, primary screen (AID 1133); settings: FGF2, fluorescence 635/667, higher = more signal
Sequence of Fibroblast growth factor 2 (Homo sapiens) (P09038 whole entry, looked up): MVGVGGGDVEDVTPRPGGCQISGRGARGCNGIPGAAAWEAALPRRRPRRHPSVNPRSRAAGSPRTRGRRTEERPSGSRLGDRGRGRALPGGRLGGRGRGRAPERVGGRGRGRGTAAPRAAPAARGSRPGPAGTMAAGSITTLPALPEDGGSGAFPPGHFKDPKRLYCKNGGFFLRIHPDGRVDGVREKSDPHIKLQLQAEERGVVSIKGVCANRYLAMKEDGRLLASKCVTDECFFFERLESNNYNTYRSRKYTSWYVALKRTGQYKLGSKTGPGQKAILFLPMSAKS

[15] = JC-1 mitochondrial potential readout, lung cancer cells – cell-based, A549, JC-1 fluorescence, basal, 24 h, 100 nL, profiling panel (AID 1138); settings: higher = more signal;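 also: A549 lung adenocarcinoma cells under basal conditions with no added stimulus; test concentration not given here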
Lefty1 = Lefty1 protein binding to printed compounds – biochemical, small-molecule microarray, 635/667 nm fluorescence, primary screen (AID 1139); settings: fluorescence 635/667, higher = more signal
[16] = test system: wheat germ agglutinin (Triticum aestivum), Alexa647-labelled; assay: Alexa647-WGA lectin binding to printed small molecules – biochemical, small-molecule microarray, 635/667 nm fluorescence, artefact control for SMM control-protein annotation, profiling panel (AID 1140); settings: WGA-A647 binding, 635 nm fluorescence, higher = more signal;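 also: score merges 667 nm feature emission with signal to noise over triplicate slides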
[17] = target: Luciferin 4-monooxygenase (Photinus pyralis) (UniProt P08659); assay: inhibition of purified Photinus pyralis luciferase – biochemical, luminescence, purified enzyme, 2006 set, primary screen (AID 1141); settings: purified firefly luciferase, SteadyGlo luminescence, 30 min; higher = more signal, called active from +8 up or from −8 down;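 also: cell-free assay with purified firefly luciferase at 100 ng per well in PBS; test concentration not given here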
Sequence of Luciferin 4-monooxygenase (Photinus pyralis) (P08659 whole entry, looked up): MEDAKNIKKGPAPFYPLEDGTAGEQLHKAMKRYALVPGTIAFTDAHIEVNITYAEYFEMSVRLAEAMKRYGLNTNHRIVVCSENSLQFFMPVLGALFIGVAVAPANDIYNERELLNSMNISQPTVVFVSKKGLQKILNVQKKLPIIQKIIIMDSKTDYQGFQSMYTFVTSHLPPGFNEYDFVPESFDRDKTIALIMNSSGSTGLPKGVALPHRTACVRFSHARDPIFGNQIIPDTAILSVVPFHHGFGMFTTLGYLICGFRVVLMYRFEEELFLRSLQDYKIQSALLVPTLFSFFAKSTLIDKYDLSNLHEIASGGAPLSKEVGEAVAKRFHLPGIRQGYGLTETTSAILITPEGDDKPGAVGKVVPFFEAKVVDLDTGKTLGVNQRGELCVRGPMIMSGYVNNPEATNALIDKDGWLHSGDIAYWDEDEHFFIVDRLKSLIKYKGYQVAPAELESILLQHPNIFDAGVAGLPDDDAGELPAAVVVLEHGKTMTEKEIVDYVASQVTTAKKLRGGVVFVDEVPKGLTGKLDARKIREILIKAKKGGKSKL

Compound | composite z-score (Albumin (Bos taurus)) | composite Z-score [1] | composite z-score [2] | composite z-score [3] | composite z-score [4] | composite z-score [5] | composite z-score [6] | composite z-score (Sam68 (KHDRBS1)) | composite z-score [7] | composite z-score [8] | composite z-score [9] | composite z-score [10] | composite z-score [11] | composite z-score [12] | composite z-score [13] | composite z-score [14] | z-score [15] | composite z-score (Lefty1) | composite z-score [16] | z-score [17]
CC(C)CN1C(=O)[C@@]2(c3ccc([N+](=O)[O-])cc3)CC(=O)N(C3CCCCC3)[C@@H]2c2ccc(CO)cc21 | -0.124 | 0.659 (inactive) | -0.357 | -0.0241 | 0.77 | -0.335 | 0.73 | -0.859 | -1.91 | -0.895 | -0.75 | -1.07 | -0.0035 | -1.05 | -1.29 | -0.875 | 0.766 | -0.919 | 0.428 | 0.791 (inactive)
Cc1ccc(S[C@]2(C(=O)O)CC(=O)N(Cc3ccccc3C(F)(F)F)[C@@H]2c2ccc(CO)cc2I)cc1 | 0.426 | 0.286 (inactive) | -0.0716 | 0.0477 | 0.502 | 1.74 | 1.51 | 0.406 | -0.673 | -0.0929 | 0.275 | 0.0179 | -0.0066 | 0.0184 | 0.0699 | 0.511 | 0.348 | -0.781 | 0.75 | -0.499 (inactive)
CC(C)CNC(=O)[C@@]1(Cc2ccccc2I)c2ccccc2C(=O)N(Cc2ccccc2C(F)(F)F)[C@H]1c1ccc(CO)cc1 | 0.212 | 0.117 (inactive) | -0.234 | 0.0344 | 0.417 | 0.959 | 0.393 | 0.432 | -0.731 | -0.0801 | 0.657 | 0.0788 | -0.287 | -0.105 | -0.239 | -0.217 | -0.171 | -0.639 | 0.34 | 0.654 (inactive)
O=C1NC(=O)C2C1C=CC(C(O)c1ccc(I)cc1)N2Nc1ccc(Cl)cc1Cl (stereo not given) | 0.99 | -0.234 (inactive) | 0.387 | 0.127 | 0.404 | 1.61 | 0.943 | 1.22 | -0.776 | 1.09 | 0.258 | 1.03 | 0.741 | 0.978 | 0.73 | -0.451 | 0.535 | -0.199 | 0.661 | -1.33 (inactive)
COC(=O)c1c(CC[C@@H](CO)NC(=O)NCCc2c[nH]c3ccccc23)oc(C(=O)Cc2ccccc2)c1C(=O)OC | 0.0018 | -0.326 (inactive) | 0.0842 | -0.14 | 0.112 | 0.452 | -0.161 | 0.583 | 0.149 | 0.467 | 0.108 | 0.27 | 0.131 | 0.273 | 0.368 | 0.251 | -0.364 | 0.456 | 0.0707 | 0.521 (inactive)
C[N+](C)(C)CCCC[C@@H]1NC(=O)[C@H]2C[C@@H](C(=O)NCCCCCCNC(=O)CS)[C@@H](c3ccc(O)cc3)N2C1=O | 0.329 | -0.921 (inactive) | -0.437 | -0.0764 | 0.501 | 0.483 | 1.49 | -0.611 | 0.0077 | -2.35 | 1.44 | -0.0478 | -0.103 | -2.2 | 1.36 | 0.247 | -0.459 | 0.0544 | -1.07 | 0.24 (inactive)
C#CCN(C/C=C/c1ccccc1)[C@H](CO)c1ccccc1 | -0.287 | -0.014 (inactive) | -0.274 | -0.196 | 0.0571 | -0.128 | -0.0886 | -0.142 | -0.0231 | -0.159 | -0.429 | 0.168 | -0.0352 | -0.213 | 0.495 | 0.444 | -1.38 | 0.968 | 0.241 | 0.616 (inactive)
CC(C)[Si](C#CCCCC#N)(O[C@H](c1ccccc1)c1cn(Cc2cccc(Cl)c2)nn1)C(C)C | 0.588 | 1.02 (inactive) | 0.0871 | -0.11 | 0.442 | 0.79 | -0.192 | 1.3 | 0.841 | 0.0848 | 0.822 | 0.953 | -0.213 | 0.902 | 1.13 | 0.955 | 5.27 | 0.764 | 0.276 | -0.513 (inactive)
Cc1ccc(C2C3C(=O)CC4C(=O)N(c5ccccc5)C(=O)C4C3CN2S(=O)(=O)c2ccc(C)cc2)cc1 (stereo not given) | 0.684 | -0.0384 (inactive) | 0.469 | 0.603 | 0.539 | 2.17 | 0.362 | 1.17 | -0.479 | 0.671 | 1.16 | 1.24 | -0.177 | 0.403 | 0.24 | 0.294 | -0.112 | 0.0507 | 0.912 | 0.732 (inactive)
COc1ccc(CCNC(=O)[C@@]2(C)c3ccccc3C(=O)N(c3ccc(C)cn3)[C@H]2c2ccc(CO)cc2)cc1 | -0.252 | -0.133 (inactive) | -0.365 | -0.0956 | 0.793 | -0.335 | 0.165 | 0.243 | -1.02 | -0.699 | -0.463 | -0.0172 | -0.284 | -1.95 | -0.298 | -1.09 | 0.14 | -0.601 | -0.902 | 1.14 (inactive)
